{
  "source": "PubChem BioAssay",
  "note": "Where “and” joins values, the source holds several entries; their conditions need not be identical. Equal entries are not always repeated.",
  "data": [
    {"assay": "reversal of MRP1-mediated doxorubicin resistance, pilot screen, H69AR cells, doxorubicin co-treatment (AID 601)", "details": "H69AR cells + 2 uM doxorubicin, CellTiter-Glo, 72 h; measured here: viability with 2 uM doxorubicin; at 10 µM; stronger effect = lower value", "values": [
      {"smiles": "COc1cccc(C(c2nnnn2CCc2ccccc2)N2CCN(c3ccccc3)CC2)c1OC", "note": "(stereo not given)", "viability": "91%"},
      {"smiles": "CCN(CCO)C1CC(=O)N(c2ccccc2C)C1=O", "note": "(stereo not given)", "viability": "76.7%"},
      {"smiles": "CCOC(=O)C1=C(C)Nc2nnnn2C1c1c[nH]c2ccccc12", "note": "(stereo not given)", "viability": "95.8%"},
      {"smiles": "Cc1cc(C)c(OCC(=O)Nc2ccc3c(c2)OCO3)cc1C", "viability": "88%"},
      {"smiles": "COc1ccccc1-c1nc(C#N)c(N2CCN(c3ccccc3)CC2)o1", "viability": "79.6%"},
      {"smiles": "O=C1CCC(=O)N1OCCCOc1ccc(Br)cc1Cl", "viability": "95.9%"},
      {"smiles": "CCOc1cc(C(=O)NCC2CCCO2)cc(OCC)c1OCC", "note": "(stereo not given)", "viability": "92.2%"},
      {"smiles": "COc1ccc2c(c1OC)C(=O)OC2C1c2c(cc3c(c2OC)OCO3)CCN1C", "note": "(stereo not given)", "viability": "91.6% and 97%"},
      {"smiles": "Cc1ccc(-c2nnn(CC(=O)N(CC3CCCO3)C(C(=O)NC(C)(C)C)c3ccc(F)cc3)n2)o1", "note": "(stereo not given)", "viability": "97.4%"},
      {"smiles": "O=c1ccc(S(=O)(=O)N2CCC(Cc3ccccc3)CC2)c[nH]1", "viability": "86.8%"},
      {"smiles": "Cc1[nH]c(=O)[nH]c(=O)c1S(=O)(=O)N1c2ccc(F)cc2CCC1C", "note": "(stereo not given)", "viability": "99.6%"},
      {"smiles": "NC(=O)c1ccccc1NC(=O)CN1CCOCC1", "viability": "81.9%"},
      {"smiles": "O=C(Nn1c(C2CC2)nc2ccccc2c1=O)c1ccco1", "viability": "95.9%"},
      {"smiles": "CCOc1ccc(-c2nnn(CCC(=O)O)n2)cc1OC", "viability": "89.8%"},
      {"smiles": "O=C(CCN1C(=O)COc2ccccc21)NCCN1CCN(c2cccc(Cl)c2)CC1", "viability": "95.1%"},
      {"smiles": "Cc1ccc(-n2nc(-c3cccs3)cc2C(=O)NCC2CCCO2)c(C)c1", "note": "(stereo not given)", "viability": "100%"},
      {"smiles": "Cc1cc(C)cc(OCCCC(=O)O)c1", "viability": "91.8%"},
      {"smiles": "CCN(C(=O)Cc1c(C(=O)O)[nH]c2ccccc12)c1cc(OC)ccc1OC", "viability": "95.3%"},
      {"smiles": "C=CCSC1=C(C#N)C(c2ccccc2OCC)CC(=O)N1", "note": "(stereo not given)", "viability": "91.8%"},
      {"smiles": "COc1ccc(Br)cc1S(=O)(=O)N1CC(C)OC(C)C1", "note": "(stereo not given)", "viability": "96.2%"},
      {"smiles": "O=C(NCc1ccco1)c1cccn2c(=O)c3sccc3nc12", "viability": "82.4%"},
      {"smiles": "Cc1cc(NC(=O)C23CCC(C)(c4nc5cc(Cl)c(Cl)cc5nc42)C3(C)C)no1", "note": "(stereo not given)", "viability": "77.1%"},
      {"smiles": "CC(NC(=O)Nc1ccccc1)C(c1cccs1)N1CCOCC1", "note": "(stereo not given)", "viability": "93.5%"},
      {"smiles": "CCS(=O)(=O)Nc1ccc(C(=O)CC2(O)C(=O)Nc3ccccc32)cc1", "note": "(stereo not given)", "viability": "97.3%"},
      {"smiles": "CCN(CC)C(=O)Cn1c(=O)n(Cc2ccccc2Cl)c2c1c(=O)n(C)c(=O)n2C", "viability": "89.5%"},
      {"smiles": "CC(C)COc1nc2ccccc2nc1C(C#N)C(=O)NC1CCCCC1", "note": "(stereo not given)", "viability": "105%"},
      {"smiles": "CCOC(=O)c1sc(NC(=O)CNC(=O)Cn2cnc3sc(C)c(C)c3c2=O)nc1C", "viability": "96.7%"},
      {"smiles": "CCc1cc(=O)oc2c(CN3CCN(C)CC3)c(O)c(Cl)cc12", "viability": "91.8%"},
      {"smiles": "CC(=O)N1C(=O)C2(Nc3ccccc3N2)c2ccccc21", "viability": "88.1%"},
      {"smiles": "COc1ccc(C)cc1S(=O)(=O)N(CC(=O)O)c1ccccc1", "viability": "97.2%"},
      {"smiles": "COc1ccc(N2C(N)=C(C#N)C(c3cccnc3)C3=C2CC(C)(C)CC3=O)cc1", "note": "(stereo not given)", "viability": "23.6%"},
      {"smiles": "COc1ccc(NC(=O)CN2CCN(S(=O)(=O)c3ccc(Cl)cc3)CC2)cc1", "viability": "93.1%"},
      {"smiles": "O=C(O)c1cccc(S(=O)(=O)N2CCOCC2)c1", "viability": "95.5%"},
      {"smiles": "CCn1c(C)cc(=S)c2ccccc21", "viability": "87.3%"},
      {"smiles": "Cn1c(SCC(=O)O)nnc1C1CCCCC1", "viability": "93.9%"},
      {"smiles": "COc1ccc(OC)c(NC(=O)CCN2CCN(c3ccccc3F)CC2)c1", "viability": "84.7%"},
      {"smiles": "O=C(CSc1ncnc2c1oc1ccccc12)Nc1ccccc1C(F)(F)F", "viability": "87.6%"},
      {"smiles": "Cc1ccc(S(=O)(=O)NCCC(=O)OCn2nnc3ccccc3c2=O)cc1", "viability": "108%"},
      {"smiles": "CCOc1ccc2nc(SCC#N)c(C#N)cc2c1", "viability": "84%"},
      {"smiles": "O=C(Nc1cccnc1)c1ccc2c(c1)OCO2", "viability": "83.9%"}
    ]},
    {"assay": "reversal of MRP1-mediated doxorubicin resistance, pilot screen, H69AR cells, doxorubicin co-treatment (AID 601)", "details": "H69AR cells, CellTiter-Glo, 72 h; compound alone cytotoxicity; at 10 µM", "values": [
      {"smiles": "COc1cccc(C(c2nnnn2CCc2ccccc2)N2CCN(c3ccccc3)CC2)c1OC", "note": "(stereo not given)", "viability": "83.1%"},
      {"smiles": "CCN(CCO)C1CC(=O)N(c2ccccc2C)C1=O", "note": "(stereo not given)", "viability": "101%"},
      {"smiles": "CCOC(=O)C1=C(C)Nc2nnnn2C1c1c[nH]c2ccccc12", "note": "(stereo not given)", "viability": "104%"},
      {"smiles": "Cc1cc(C)c(OCC(=O)Nc2ccc3c(c2)OCO3)cc1C", "viability": "84.5%"},
      {"smiles": "COc1ccccc1-c1nc(C#N)c(N2CCN(c3ccccc3)CC2)o1", "viability": "89.8%"},
      {"smiles": "O=C1CCC(=O)N1OCCCOc1ccc(Br)cc1Cl", "viability": "93.5%"},
      {"smiles": "CCOc1cc(C(=O)NCC2CCCO2)cc(OCC)c1OCC", "note": "(stereo not given)", "viability": "102%"},
      {"smiles": "COc1ccc2c(c1OC)C(=O)OC2C1c2c(cc3c(c2OC)OCO3)CCN1C", "note": "(stereo not given)", "viability": "51.7% and 73.8%"},
      {"smiles": "Cc1ccc(-c2nnn(CC(=O)N(CC3CCCO3)C(C(=O)NC(C)(C)C)c3ccc(F)cc3)n2)o1", "note": "(stereo not given)", "viability": "101%"},
      {"smiles": "O=c1ccc(S(=O)(=O)N2CCC(Cc3ccccc3)CC2)c[nH]1", "viability": "95.3%"},
      {"smiles": "Cc1[nH]c(=O)[nH]c(=O)c1S(=O)(=O)N1c2ccc(F)cc2CCC1C", "note": "(stereo not given)", "viability": "95.7%"},
      {"smiles": "NC(=O)c1ccccc1NC(=O)CN1CCOCC1", "viability": "88.1%"},
      {"smiles": "O=C(Nn1c(C2CC2)nc2ccccc2c1=O)c1ccco1", "viability": "95.4%"},
      {"smiles": "CCOc1ccc(-c2nnn(CCC(=O)O)n2)cc1OC", "viability": "102%"},
      {"smiles": "O=C(CCN1C(=O)COc2ccccc21)NCCN1CCN(c2cccc(Cl)c2)CC1", "viability": "83.8%"},
      {"smiles": "Cc1ccc(-n2nc(-c3cccs3)cc2C(=O)NCC2CCCO2)c(C)c1", "note": "(stereo not given)", "viability": "86.5%"},
      {"smiles": "Cc1cc(C)cc(OCCCC(=O)O)c1", "viability": "95.3%"},
      {"smiles": "CCN(C(=O)Cc1c(C(=O)O)[nH]c2ccccc12)c1cc(OC)ccc1OC", "viability": "92.7%"},
      {"smiles": "C=CCSC1=C(C#N)C(c2ccccc2OCC)CC(=O)N1", "note": "(stereo not given)", "viability": "95.3%"},
      {"smiles": "COc1ccc(Br)cc1S(=O)(=O)N1CC(C)OC(C)C1", "note": "(stereo not given)", "viability": "91.3%"},
      {"smiles": "O=C(NCc1ccco1)c1cccn2c(=O)c3sccc3nc12", "viability": "58.4%"},
      {"smiles": "Cc1cc(NC(=O)C23CCC(C)(c4nc5cc(Cl)c(Cl)cc5nc42)C3(C)C)no1", "note": "(stereo not given)", "viability": "91.6%"},
      {"smiles": "CC(NC(=O)Nc1ccccc1)C(c1cccs1)N1CCOCC1", "note": "(stereo not given)", "viability": "110%"},
      {"smiles": "CCS(=O)(=O)Nc1ccc(C(=O)CC2(O)C(=O)Nc3ccccc32)cc1", "note": "(stereo not given)", "viability": "89.5%"},
      {"smiles": "CCN(CC)C(=O)Cn1c(=O)n(Cc2ccccc2Cl)c2c1c(=O)n(C)c(=O)n2C", "viability": "93.7%"},
      {"smiles": "CC(C)COc1nc2ccccc2nc1C(C#N)C(=O)NC1CCCCC1", "note": "(stereo not given)", "viability": "84.9%"},
      {"smiles": "CCOC(=O)c1sc(NC(=O)CNC(=O)Cn2cnc3sc(C)c(C)c3c2=O)nc1C", "viability": "104%"},
      {"smiles": "CCc1cc(=O)oc2c(CN3CCN(C)CC3)c(O)c(Cl)cc12", "viability": "98.4%"},
      {"smiles": "CC(=O)N1C(=O)C2(Nc3ccccc3N2)c2ccccc21", "viability": "97.6%"},
      {"smiles": "COc1ccc(C)cc1S(=O)(=O)N(CC(=O)O)c1ccccc1", "viability": "86.1%"},
      {"smiles": "COc1ccc(N2C(N)=C(C#N)C(c3cccnc3)C3=C2CC(C)(C)CC3=O)cc1", "note": "(stereo not given)", "viability": "20.6%"},
      {"smiles": "COc1ccc(NC(=O)CN2CCN(S(=O)(=O)c3ccc(Cl)cc3)CC2)cc1", "viability": "81.8%"},
      {"smiles": "O=C(O)c1cccc(S(=O)(=O)N2CCOCC2)c1", "viability": "98.9%"},
      {"smiles": "CCn1c(C)cc(=S)c2ccccc21", "viability": "91.2%"},
      {"smiles": "Cn1c(SCC(=O)O)nnc1C1CCCCC1", "viability": "92.7%"},
      {"smiles": "COc1ccc(OC)c(NC(=O)CCN2CCN(c3ccccc3F)CC2)c1", "viability": "97.8%"},
      {"smiles": "O=C(CSc1ncnc2c1oc1ccccc12)Nc1ccccc1C(F)(F)F", "viability": "95.8%"},
      {"smiles": "Cc1ccc(S(=O)(=O)NCCC(=O)OCn2nnc3ccccc3c2=O)cc1", "viability": "95.1%"},
      {"smiles": "CCOc1ccc2nc(SCC#N)c(C#N)cc2c1", "viability": "100%"},
      {"smiles": "O=C(Nc1cccnc1)c1ccc2c(c1)OCO2", "viability": "97.7%"}
    ]}
  ]
}
